Growth data for 23 molecules are collected here from the supplement of paper PMC11172423.

Unmarked numbers belong to inactive results.

Assay [1] deals with Falciformispora senegalensis CBS197.79. Put plainly: growth relative to untreated control; higher = less inhibition, active = 20 or less. In a few lines:
(§1)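 In 96-well plates, suspended hyphal fragments of M. mycetomatis MM55 or F. senegalensis CBS197.79 were exposed to compound at 100 or 25 µM for 7 days at 37 °C. The suspension medium was colourless RPMI 1640 with L-glutamine and MOPS, adjusted to 68–72% transmission at 660 nm. Viability was measured with MTS (2 h, 490 nm) or resazurin (600 nm). Growth means metabolic activity compared with the untreated growth control after blank correction of both with medium plus dye.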

The test system of assay [2] is Madurella mycetomatis MM55. Described as above. The method, boiled down: as §1

Turning to `CC1(C)CCC(CO)(NC(=O)c2cc3c(F)cc(F)cc3[nH]2)CC1`, the growth in assay [1] (25 µM) was 93.1%; in assay [1] (100 µM) it was 93.5%; in assay [2] (25 µM), 28.6%; in assay [2] (100 µM) it was 6.07% (active).
Taken in the same sequence, the figures for `OB(O)O` were 90.6%, 104%, 98.7% and 163%.
The matching figures for `COC(=O)N[C@H](C(=O)N[C@@H](Cc1ccccc1)[C@@H](O)CN(Cc1ccc(-c2ccccn2)cc1)NC(=O)[C@@H](NC(=O)OC)C(C)(C)C)C(C)(C)C`: 114%, 108%, 88.9% and 105%.
Taken in the same sequence, the figures for `O=C(NC1CCNCC1)c1ccc(Nc2nccc(-c3ccc(Cl)cc3)n2)cc1` were 98%, 10% (active), 37.4% and 6.07% (active).
Consider `O=C(c1ccc(Nc2nccc(-c3cc(Cl)cc(C(F)(F)F)c3)n2)cc1)N1CC(O)C1`, for which the growth is 88.9% in assay [1] (25 µM), 93.2% in assay [1] (100 µM), 110% in assay [2] (25 µM) and 85.6% in assay [2] (100 µM).
Take `CCCN1CCC=C(c2cc(-c3ccc(C)cc3)no2)C1`: the growth is 103% in assay [1] (25 µM), 16.5% (active) in assay [1] (100 µM), 92.6% in assay [2] (25 µM) and 4.88% (active) in assay [2] (100 µM).
The matching figures for `CCCC(CCC)C(=O)O`: 112%, 106%, 76% and 79.4%.
Taken in the same sequence, the figures for `C[C@H]1c2cccc(O)c2C(=O)C2=C(O)[C@]3(O)C(O)=C(C(N)=O)C(=O)[C@@H](N(C)C)[C@@H]3[C@@H](O)[C@@H]21` were 108%, 108%, 63.1% and 91.7%.
The matching figures for `C[C@H](Cn1cnc2c(N)ncnc21)OCP(=O)(O)O`: 105%, 107%, 89.4% and 81.3%.
In the case of `COc1ccc(-n2nc(C(N)=O)c3c2C(=O)N(c2ccc(N4CCCCC4=O)cc2)CC3)cc1`, the growth in assay [1] (25 µM) was 104%; in assay [1] (100 µM) it was 91.6%; in assay [2] (25 µM), 111%; in assay [2] (100 µM), 84.1%.
As to `COc1ccc2cc1Oc1ccc(cc1)C[C@H]1c3cc(c(OC)cc3CCN1C)Oc1c(O)c(OC)cc3c1[C@@H](C2)N(C)CC3`, the growth was 100% in assay [1] (25 µM), 19.7% (active) in assay [1] (100 µM), 5.48% (active) in assay [2] (25 µM) and 5.12% (active) in assay [2] (100 µM).
The matching figures for `CCCCc1nc(Cl)c(CO)n1Cc1ccc(-c2ccccc2-c2nn[nH]n2)cc1`: 105%, 105%, 103% and 88.8%.
In the case of `CCC1=C(c2ccc(C)cc2)S(=O)(=O)N=C1N1CCC(C(=O)NCCN2CCCCC2C)CC1` (configuration not stated), the growth in assay [1] (25 µM) is 86.3%; in assay [1] (100 µM), 88.6%; in assay [2] (25 µM), 88%; in assay [2] (100 µM), 81.9%.
The matching figures for `NC(=O)c1ncn([C@@H]2O[C@H](CO)[C@@H](O)[C@H]2O)n1`: 110%, 102%, 87.9% and 87.6%.
In the case of `O=C(Nc1ncccc1O)c1ccc(N2CCOCC2)nc1`, the growth in assay [1] (25 µM) is 90%; in assay [1] (100 µM), 81.4%; in assay [2] (25 µM), 92.8%; in assay [2] (100 µM) it was 95.8%.
With `C[C@]1(c2nc3c(C(N)=O)cccc3[nH]2)CCCN1`, the growth is 95.9% in assay [1] (25 µM), 93.8% in assay [1] (100 µM), 130% in assay [2] (25 µM) and 87.6% in assay [2] (100 µM).
The matching figures for `CCOc1ccc(Cc2nccc3cc(OCC)c(OCC)cc23)cc1OCC`: 108%, 105%, 80.9% and 83%.
Taken in the same sequence, the figures for `O=C1NCCN1CCN1CCC(c2cn(-c3ccc(F)cc3)c3ccc(Cl)cc23)CC1` were 7.42% (active), 19.4% (active), 5.95% (active) and 4.92% (active).
For `CCCCOC(=O)c1c(C)cnc2ccccc12`, the growth in assay [1] (25 µM) was 90.5%; in assay [1] (100 µM) it was 98.7%; in assay [2] (25 µM), 86.7%; in assay [2] (100 µM), 141%.
For the molecule `CCN(CC)Cc1ccccc1CNc1ccnc2ccsc12`, the growth is 103% in assay [1] (25 µM), 28.1% in assay [1] (100 µM), 75.4% in assay [2] (25 µM) and 5.38% (active) in assay [2] (100 µM).
The matching figures for `N#Cc1ccc(-c2n[nH]c3ccc(-c4n[nH]c(CC(F)(F)F)n4)cc23)cc1`: 94%, 98.3%, 109% and 114%.
Take `COc1ccc2cc1Oc1ccc(cc1)C[C@H]1c3cc(c(OC)cc3CCN1C)Oc1c(OC)c(OC)cc3c1[C@H](C2)N(C)CC3`: the growth in assay [1] (25 µM) is 33.4%; in assay [1] (100 µM), 20.6%; in assay [2] (25 µM) it was 3.29% (active); in assay [2] (100 µM), 3.62% (active).
Taken in the same sequence, the figures for `NC(=O)C(c1ccccc1)(c1ccccc1)[C@@H]1CCN(CCc2ccc3c(c2)CCO3)C1` were 95.3%, 97.9%, 106% and 79.1%.
